Records with an inconclusive call do not appear. Active and inactive are the calls of the source. How the source made its calls: active means hit-call score of the fitted dose curve at least 0.9, where 1 is the maximum; inconclusive means response in the unintended direction; inactive means score below 0.9.
What follows are compounds tested against Nuclear receptor subfamily 4 group A member 2 (Homo sapiens) (UniProt P43354) (assay: ATG_NURR1_TRANS: Attagene TRANS-FACTORIAL HepG2 Assay for human Nuclear Receptor Related Protein 1 (NURR1) (AID 2282985)). Details: HepG2 Attagene TRANS reporter, mRNA readout.
Sequence of Nuclear receptor subfamily 4 group A member 2 (Homo sapiens) (P43354 whole entry, looked up): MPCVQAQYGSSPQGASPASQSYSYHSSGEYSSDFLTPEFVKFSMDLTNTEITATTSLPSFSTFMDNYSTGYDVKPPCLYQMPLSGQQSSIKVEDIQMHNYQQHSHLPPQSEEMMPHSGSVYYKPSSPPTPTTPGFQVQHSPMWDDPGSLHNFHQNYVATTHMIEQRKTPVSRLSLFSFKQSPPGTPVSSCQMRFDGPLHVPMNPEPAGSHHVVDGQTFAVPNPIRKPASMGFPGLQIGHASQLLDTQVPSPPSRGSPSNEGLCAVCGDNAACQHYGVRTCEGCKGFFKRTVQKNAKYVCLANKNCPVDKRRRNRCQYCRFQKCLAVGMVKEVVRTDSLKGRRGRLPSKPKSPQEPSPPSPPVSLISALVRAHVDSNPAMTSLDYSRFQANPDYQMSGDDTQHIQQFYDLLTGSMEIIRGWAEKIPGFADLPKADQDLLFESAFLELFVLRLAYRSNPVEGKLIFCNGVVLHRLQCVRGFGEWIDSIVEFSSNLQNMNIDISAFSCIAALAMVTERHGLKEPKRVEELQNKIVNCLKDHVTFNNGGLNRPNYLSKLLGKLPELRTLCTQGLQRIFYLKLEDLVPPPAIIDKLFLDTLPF
Procedure: ATG_TRANS is a cell-based, multiplexed-readout assay that uses HepG2, a human liver cell line, with measurements taken at 24 hours after chemical dosing in a 24-well plate.ATG_NURR1_TRANS is one of 30 assay component(s) measured or calculated from the ATG_TRANS assay. It is designed to make measurements of mRNA induction, a form of inducible reporter, as detected with fluorescence intensity signals by Reverse transcription polymerase chain reaction (RT-PCR) and Capillary electrophoresis technology.Data from the assay component ATG_NURR1_TRANS was analyzed into 1 assay endpoint. This assay endpoint, ATG_NURR1_TRANS, was analyzed in the positive analysis fitting direction relative to DMSO as the negative control and baseline of activity. Using a type of inducible reporter, measures of mRNA for gain-of-signal activity can be used to understand the reporter gene at the transcription factor-level as they relate to the gene NR4A2. Furthermore, this assay endpoint can be referred to as a primary readout, because this assay has produced multiple assay endpoints where this one serves a reporter gene function. To generalize the intended target to other relatable targets, this assay endpoint is annotated to the nuclear receptor intended target family, where the subfamily is orphan.
Human liver HepG2 cells are transiently transfected with multiple reporter transcription units (MRTUs) in 6-well plates using FuGene 6 reagent (Roche; 3 ml FuGene/1 mg DNA). The MRTU constructs are regulated by a cis-regulating element (promoter). […] A major difference between the CIS and TRANS system is that in CIS activities of endogenous TFs are measured, whereas the TRANS assay evaluates changes in activities of exogenous, chimeric NR-Gal4 proteins. […] At the end of 24 hour incubation, total RNA was isolated using TriZol reagent (Invitrogen). The isolated RNA is then reverse-transcribed using oligo(dT) primer and Mo-MLV reverse transcriptase (Invitrogen) with DNAse I (Ambion) treatment for 30 min. The one-tenth of the produced cDNA was amplified by PCR using Taq DNA polymerase (Invitrogen) and two reporter sequence-specific primers. The PCR products were fluorescently labeled by primer extension with 6-arboxyfluorescein (6-FAM) 5'-labeled reporter sequence-specific primer (2 min at 95 C, 20 s at 68 C and 10 min at 72 C) and these products were digested with 5U of HpaI (New England Biolabs) for 2h at 37 C. The fragments were purified using Qiaquick PCR columns (Qiagen), analyzed on an ABI 3130xL genetic analyzer (Applied Biosystems) with peak positions identified by using a set of X-rhodamine (ROX)-labeled MapMarker1000 molecular weight standards (BioVentures). The raw capillary electrophoresis data was processed using Attagraph software (Attagene).

Compound | outcome | AC50
CN(C)C(=S)S | inactive | –
O=S(=O)(Oc1ccc(Cl)cc1)c1ccc(Cl)cc1 | inactive | –
C#CCOC(=O)/C=C(C)/C=C/CC(C)CCCC(C)C (stereo not given) | – | 16.6 µM (active)
Cc1ccc(OP(=O)(Oc2ccc(C)cc2C)Oc2ccc(C)cc2C)c(C)c1 | inactive | –
O=[N+]([O-])c1ccc(Cl)c([N+](=O)[O-])c1 | inactive | –
O=C(Cc1ccccc1)OCCc1ccccc1 | inactive | –
Clc1ccc(C(Cl)(Cl)Cl)cn1 | inactive | –
Cc1cc(C(C)(C)c2ccc(O)c(C)c2)ccc1O | – | 69.3 µM (active)
Oc1c(Br)cc(Br)cc1Br | inactive | –
c1ccc2sc(SNC3CCCCC3)nc2c1 | inactive | –
N#Cc1ccc(Cl)cc1 | inactive | –
CCOP(=O)(OCC)SCCSCC | inactive | –
CCCCCCCCCCCCOS(=O)(=O)O | inactive | –
CCOP(=S)(OCC)SCSc1cc(Cl)ccc1Cl | inactive | –
O=C=Nc1ccc(Cl)cc1 | inactive | –
CCCCC(CC)COC(=O)Cl (stereo not given) | inactive | –
CCN(CC)C(=O)C(Cl)=C(C)OP(=O)(OC)OC | inactive | –
Brc1ccc(Oc2c(Br)cc(Br)cc2Br)c(Br)c1 | inactive | –
CCC(C)(C#N)N=NC(C)(C#N)CC (stereo not given) | inactive | –
Brc1c(Br)c(Br)c(Oc2c(Br)c(Br)c(Br)c(Br)c2Br)c(Br)c1Br | inactive | –

Compound | outcome | AC50
COC(F)(C(F)(F)C(F)(F)F)C(F)(C(F)(F)F)C(F)(F)F (stereo not given) | inactive | –
CCC[CH2][Sn]([CH2]CCC)([CH2]CCC)[CH2]CCC | – | 0.497 µM (active)
ClCc1ccccc1CCl | inactive | –
CC(=Cc1ccccc1)[N+](=O)[O-] | inactive | –
[Cl][Sn]([c]1ccccc1)([c]1ccccc1)[c]1ccccc1 | – | 0.00688 µM (active)
CNC(=O)N(C)c1nc2ccccc2s1 | inactive | –
OC(Cc1ccccc1Cl)(Cn1cncn1)C1(Cl)CC1 (stereo not given) | inactive | –
C=C(C)C(=O)OCC(CC)CCCC (stereo not given) | inactive | –
COP(=S)(OC)Oc1cc(Cl)c(I)cc1Cl | inactive | –
CNC(=O)O/N=C/C(C)(C)S(C)(=O)=O | inactive | –
OCC(c1ccc(Cl)cc1)c1ccc(Cl)cc1 | – | 46.3 µM (active)
Clc1cnc(Oc2ccc(Oc3ncc(Cl)cc3Cl)cc2)c(Cl)c1 | inactive | –
OC[P+](CO)(CO)CO | inactive | –
CCN(CCO)CCO | inactive | –
O=S1(=O)OC(c2cc(Br)c(O)c(Br)c2)(c2cc(Br)c(O)c(Br)c2)c2ccccc21 | inactive | –
Oc1cccc(-c2ccccc2)c1 | inactive | –
OC[C@@H](O)[C@H]1O[C@@H]2O[C@H](C(Cl)(Cl)Cl)O[C@@H]2[C@H]1O | inactive | –
CC(C)(c1ccccc1)c1cc(-n2nc3ccccc3n2)c(O)c(C(C)(C)c2ccccc2)c1 | inactive | –
COCC(=O)N(c1c(C)cccc1C)[C@H](C)C(=O)OC | inactive | –
CCCCS(=O)(=O)Cl | inactive | –

Source: PubChem BioAssay (EPA / NIEHS)
